# Measurements as given in PubChem BioAssay.
# Records with an inconclusive call do not appear. The source made the active and inactive calls. Cut-off read from the data, not from the text of the source, unless noted: active = response above about 15%; inactive = the rest.
# Tests used:
# [1] = yeast TOR pathway RPL19A-GFP modulators, primary screen, cell-based, S. cerevisiae, multiplex flow cytometry (AID 1862; in the data active = percent of DMSO control GFP below about 86%;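 note: lower values mimic rapamycin by blocking the RPL19A rise seen in DMSO cells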); settings: S. cerevisiae RPL19A-GFP strain, flow cytometry fluorescence, 3 h; at 10 µM; stronger effect = lower value
# [2] = modulators of MEP2-GFP levels in yeast, primary screen, S. cerevisiae, multiplex flow cytometry (AID 1867;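 active = GFP response, as percent of the DMSO control, above the screen-wide mean plus 3 SD, about 139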;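 note: median GFP channel fluorescence of barcode-gated MEP2-GFP cells measured by flow cytometry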); settings: S. cerevisiae MEP2-GFP strain, 3 h, at 10 µM, stronger effect = higher value, 100% means same as DMSO wells
# [3] = modulators of CIT2-GFP expression in yeast, primary screen, S. cerevisiae, GFP fusion, multiplex flow cytometry (AID 1870;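 active = percent response above a set limit, the screen-wide mean plus 3 SD, cut at about 130% in these data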;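 note: barcoded CIT2-GFP strain pooled with four other GFP strains with rapamycin as positive control; median GFP fluorescence per well over plate mean of DMSO wells so 100% = DMSO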); settings: 3 h, at 10 µM, stronger effect = higher value
# [4] = modulators of LAP4-GFP expression in yeast, primary screen, S. cerevisiae, multiplex flow cytometry (AID 1873;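 active = GFP signal, as percent of the solvent control, above the screen mean plus 3 SD, about 149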); settings: 3 h, at 10 µM, stronger effect = higher value
# [5] = modulators of AGP1-GFP expression in yeast TOR pathway, primary screen, cell-based, multiplex flow cytometry, S. cerevisiae (AID 1887;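 active = GFP signal above the screen-wide mean plus 3 SD, that is over about 124.5% of the solvent control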;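 note: AGP1-GFP fusion strain of S. cerevisiae within a five-strain barcoded multiplex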); settings: 3 h, at 10 µM, stronger effect = higher value
# [6] = inhibitors of CD8+ T cell-vesicle binding, pilot screen, LFA-1/ICAM-1 modulator project, MLPCN validation set, flow cytometry (AID 2523;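 active = response below a set limit, under 55% cells CD8-positive and vesicle-bound, and CD8 cells' 90th-percentile brightness under 279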;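 for vesicle binding response: mean PE anti-B7-1 fluorescence of CD8+ cells relative to row control; 100% = QL9-loaded vesicles with DMSO vehicle in the same plate row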); settings: 2C mouse CD8+ T cells, at 7 µM, stronger effect = lower value; double positive events: measured here: CD8+/vesicle+ event percentage
# [7] = target: Integrin beta-1 (Homo sapiens) + Integrin alpha-4 (Homo sapiens) (UniProt P13612+P05556); assay: inhibition of HUTS-21 binding to VLA-4, pilot screen, VLA-4 allosteric modulator project, U937 cells, HUTS-21 mAb, flow cytometry, validation set (AID 2674;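 active = inhibition above 50%, about 3 SD of the validation set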;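 note: antibody binding induced by the VLA-4 ligand LDV present at three times its Kd; 0% = LDV ligand with antibody and no compound and 100% = antibody without LDV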); settings: HUTS-21 LIBS mAb binding, at 6.7 µM, stronger effect = higher value, binding induced by LDV ligand
# Chain of Integrin beta-1 (Homo sapiens) + Integrin alpha-4 (Homo sapiens) (P05556 whole entry, looked up): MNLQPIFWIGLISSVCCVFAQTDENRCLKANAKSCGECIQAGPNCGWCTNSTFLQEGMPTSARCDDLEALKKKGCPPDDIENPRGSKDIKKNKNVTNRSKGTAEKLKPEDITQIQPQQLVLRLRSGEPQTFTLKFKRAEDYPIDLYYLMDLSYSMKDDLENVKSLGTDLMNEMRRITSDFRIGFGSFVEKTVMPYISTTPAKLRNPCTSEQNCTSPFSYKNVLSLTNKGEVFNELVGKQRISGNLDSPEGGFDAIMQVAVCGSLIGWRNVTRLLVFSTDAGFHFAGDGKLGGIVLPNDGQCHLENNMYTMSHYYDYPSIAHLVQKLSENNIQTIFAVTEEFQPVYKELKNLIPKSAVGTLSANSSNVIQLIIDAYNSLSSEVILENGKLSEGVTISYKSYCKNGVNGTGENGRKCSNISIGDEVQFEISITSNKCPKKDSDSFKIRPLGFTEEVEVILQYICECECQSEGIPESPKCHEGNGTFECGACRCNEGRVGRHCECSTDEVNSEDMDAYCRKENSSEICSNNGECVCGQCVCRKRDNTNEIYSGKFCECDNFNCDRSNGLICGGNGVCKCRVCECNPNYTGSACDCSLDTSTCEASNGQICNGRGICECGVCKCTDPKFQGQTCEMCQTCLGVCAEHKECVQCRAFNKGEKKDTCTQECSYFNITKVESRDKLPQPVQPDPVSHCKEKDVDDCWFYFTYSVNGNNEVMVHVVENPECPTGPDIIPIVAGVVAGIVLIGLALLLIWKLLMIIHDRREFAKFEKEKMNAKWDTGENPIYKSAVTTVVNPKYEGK
# Chain of Integrin beta-1 (Homo sapiens) + Integrin alpha-4 (Homo sapiens) (P13612 whole entry, looked up): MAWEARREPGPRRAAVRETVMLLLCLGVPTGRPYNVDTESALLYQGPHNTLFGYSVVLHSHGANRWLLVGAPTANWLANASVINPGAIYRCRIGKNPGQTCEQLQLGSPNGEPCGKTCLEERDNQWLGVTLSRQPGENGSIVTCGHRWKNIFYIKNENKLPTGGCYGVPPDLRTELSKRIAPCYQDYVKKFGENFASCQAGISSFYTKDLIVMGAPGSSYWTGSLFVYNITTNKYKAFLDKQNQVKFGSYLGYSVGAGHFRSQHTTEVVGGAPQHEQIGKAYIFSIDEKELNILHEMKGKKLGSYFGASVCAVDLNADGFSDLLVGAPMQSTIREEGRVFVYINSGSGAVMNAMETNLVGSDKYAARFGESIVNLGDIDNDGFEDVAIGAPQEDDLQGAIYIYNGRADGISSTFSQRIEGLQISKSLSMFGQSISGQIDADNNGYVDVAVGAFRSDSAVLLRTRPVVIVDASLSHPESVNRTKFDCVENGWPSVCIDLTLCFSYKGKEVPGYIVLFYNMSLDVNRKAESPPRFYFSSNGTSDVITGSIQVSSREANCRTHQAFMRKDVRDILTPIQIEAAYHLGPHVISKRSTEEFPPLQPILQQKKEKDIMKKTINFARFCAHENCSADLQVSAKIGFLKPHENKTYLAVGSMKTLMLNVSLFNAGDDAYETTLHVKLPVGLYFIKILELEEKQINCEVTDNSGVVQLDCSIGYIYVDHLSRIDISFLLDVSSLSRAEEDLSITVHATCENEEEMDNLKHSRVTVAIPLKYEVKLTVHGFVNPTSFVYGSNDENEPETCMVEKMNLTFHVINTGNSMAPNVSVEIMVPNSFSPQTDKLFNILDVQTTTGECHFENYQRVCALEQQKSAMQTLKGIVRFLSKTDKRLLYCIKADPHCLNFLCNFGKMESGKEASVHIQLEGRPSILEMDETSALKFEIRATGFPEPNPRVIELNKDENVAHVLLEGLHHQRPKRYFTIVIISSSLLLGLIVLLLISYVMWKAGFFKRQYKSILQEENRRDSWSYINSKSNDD
# [8] = superoxide lowering in aged yeast cells, pilot screen, validation compound set (AID 2706;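 active = superoxide response below 65% of plate, a cut near 3 SD across the whole screen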;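 note: yeast exposed to compound for one week at 30 degrees C before staining; 100% = mean of all compound wells on the same plate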); settings: S. cerevisiae aging, superoxide DHE fluorescence; at 10 µM; stronger effect = lower value
# [9] = target: Beta-adrenergic receptor kinase 1 (Homo sapiens) (UniProt P25098); assay: GRK2 binders displacing RNA aptamer, biochemical, validation, human GRK2, bead flow cytometry (AID 488806;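 active = aptamer binding inhibition above 30%, about 3 SD of noise from non-fluorescent compounds; inactive = inhibition at or below 30%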); settings: bead-bound GRK2, FAM-aptamer displacement, at 10 µM, stronger effect = higher value
# Chain of Beta-adrenergic receptor kinase 1 (Homo sapiens) (P25098 whole entry, looked up): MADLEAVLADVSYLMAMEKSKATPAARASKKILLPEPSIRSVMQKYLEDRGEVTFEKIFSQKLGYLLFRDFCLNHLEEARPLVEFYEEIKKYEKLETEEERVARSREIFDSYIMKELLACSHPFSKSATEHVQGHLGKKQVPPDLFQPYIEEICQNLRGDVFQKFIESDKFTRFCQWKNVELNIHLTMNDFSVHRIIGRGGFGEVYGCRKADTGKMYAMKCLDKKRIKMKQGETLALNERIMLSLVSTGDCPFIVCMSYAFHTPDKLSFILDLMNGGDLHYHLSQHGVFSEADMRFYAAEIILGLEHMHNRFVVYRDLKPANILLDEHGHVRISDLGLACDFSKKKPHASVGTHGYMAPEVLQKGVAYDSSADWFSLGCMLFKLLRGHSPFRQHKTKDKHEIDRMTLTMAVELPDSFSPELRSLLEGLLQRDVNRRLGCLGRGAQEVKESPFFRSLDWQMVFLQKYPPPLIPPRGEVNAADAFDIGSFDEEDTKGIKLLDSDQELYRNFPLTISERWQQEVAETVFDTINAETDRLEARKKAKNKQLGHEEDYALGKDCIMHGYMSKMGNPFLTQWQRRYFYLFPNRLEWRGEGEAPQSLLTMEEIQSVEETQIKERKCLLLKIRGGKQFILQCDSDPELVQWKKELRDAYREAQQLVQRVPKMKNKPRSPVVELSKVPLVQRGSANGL
# [10] = target: Beta-2 adrenergic receptor (Homo sapiens) (UniProt P07550); assay: beta2AR agonists driving receptor internalization, pilot screen, cell-based, FAP fluorogen, flow cytometry, validation set (AID 504459;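 active = percent response above 42, roughly 3 SD of non-fluorescent test compounds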;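 note: agonist-driven loss of surface beta2AR via internalization measured by FAP dye flow cytometry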); settings: Am2.2-beta2AR cells, FAP surface receptor flow cytometry; at 10 µM; stronger effect = higher value
# Chain of Beta-2 adrenergic receptor (Homo sapiens) (P07550 whole entry, looked up): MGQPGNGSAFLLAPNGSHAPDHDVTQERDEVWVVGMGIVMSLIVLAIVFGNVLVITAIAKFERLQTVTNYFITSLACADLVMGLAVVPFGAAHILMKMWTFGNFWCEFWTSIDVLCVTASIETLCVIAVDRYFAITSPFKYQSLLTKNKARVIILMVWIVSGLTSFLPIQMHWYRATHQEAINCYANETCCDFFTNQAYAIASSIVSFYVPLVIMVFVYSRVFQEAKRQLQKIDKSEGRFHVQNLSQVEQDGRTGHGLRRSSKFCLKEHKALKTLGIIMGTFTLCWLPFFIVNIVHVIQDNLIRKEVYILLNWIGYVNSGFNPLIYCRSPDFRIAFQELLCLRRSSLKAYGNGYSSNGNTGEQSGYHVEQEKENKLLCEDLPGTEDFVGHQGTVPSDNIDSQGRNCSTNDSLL
# [11] = target: AP-2 complex subunit beta (Homo sapiens) (UniProt P63010); assay: inhibitors of arrestin peptide binding to AP2, pilot screen, biochemical, validation set, GST-AP2 beads, flow cytometry (AID 504541;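 active = inhibition above 54%, about 3 SD of non-fluorescent compounds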;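 note: AP2 carries R879A mutation and is captured from E. coli lysate; bead-bound FITC arrestin peptide fluorescence measuring arrestin peptide binding to AP2; 0% = DMSO wells and 100% = excess unlabeled arrestin peptide control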); settings: FITC arrestin peptide, at 10 µM, stronger effect = higher value, AP2 beta2 appendage fragment, R879A mutant
# Chain of AP-2 complex subunit beta (Homo sapiens) (P63010 whole entry, looked up, the tested form may be a part, one chain of several): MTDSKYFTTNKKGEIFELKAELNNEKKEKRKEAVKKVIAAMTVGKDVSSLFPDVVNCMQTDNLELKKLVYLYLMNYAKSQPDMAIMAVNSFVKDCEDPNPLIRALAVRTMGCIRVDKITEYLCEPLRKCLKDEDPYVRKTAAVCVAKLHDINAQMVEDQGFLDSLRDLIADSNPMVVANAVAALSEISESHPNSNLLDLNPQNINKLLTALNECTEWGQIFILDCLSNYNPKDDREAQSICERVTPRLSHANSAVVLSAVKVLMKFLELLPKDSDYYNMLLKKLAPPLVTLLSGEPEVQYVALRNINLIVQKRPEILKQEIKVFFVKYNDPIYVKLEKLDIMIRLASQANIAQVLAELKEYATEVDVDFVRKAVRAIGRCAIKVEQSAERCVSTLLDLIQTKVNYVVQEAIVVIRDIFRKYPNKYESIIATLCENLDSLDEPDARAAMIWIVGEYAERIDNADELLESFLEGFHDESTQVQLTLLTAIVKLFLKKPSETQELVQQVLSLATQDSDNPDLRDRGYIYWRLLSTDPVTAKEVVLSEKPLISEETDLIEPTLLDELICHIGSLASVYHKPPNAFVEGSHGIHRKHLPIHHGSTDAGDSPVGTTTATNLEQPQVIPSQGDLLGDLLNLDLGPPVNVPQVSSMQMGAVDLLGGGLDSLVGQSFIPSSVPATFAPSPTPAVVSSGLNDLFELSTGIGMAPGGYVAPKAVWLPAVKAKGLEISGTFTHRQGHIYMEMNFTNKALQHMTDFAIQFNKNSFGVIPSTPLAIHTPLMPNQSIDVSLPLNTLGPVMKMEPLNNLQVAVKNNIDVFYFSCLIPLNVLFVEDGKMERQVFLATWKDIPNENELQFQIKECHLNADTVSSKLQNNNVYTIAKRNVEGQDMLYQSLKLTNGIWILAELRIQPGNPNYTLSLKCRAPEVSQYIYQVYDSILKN
# [12] = yeast V-ATPase proton transport modulators, S. cerevisiae, pHLuorin, HTS validation (AID 504600);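 note: plate controls were DMSO for no effect and reference compound for full effect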; settings: S. cerevisiae pHLuorin cytosolic pH, at 10 µM, stronger effect = higher value
# [13] = system: anti-desmoglein-3 scFv antibody binding to human DSG3; assay: inhibitors of anti-DSG3 scFv binding to DSG3, pilot screen, biochemical, validation compound set, bead-based, flow cytometry (AID 588368;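 active = binding below the plate cutoff, the plate median minus 3 SD, with a reading above zero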;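 note: signal is the median channel fluorescence of bead-bound GFP antibody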); settings: Protein G beads, DSG3-Fc, scFv-GFP binding, at 10 µM, stronger effect = lower value
# [14] = inhibitors of fungal efflux pumps CDR1, CDR2, MDR1, pilot screen, validation compound set, multiplex, phenotypic (AID 588506;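 active = efflux inhibition above 0.42, the validation set average plus 4 SD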;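 note: Nile Red retained in cells so higher fluorescence means more efflux inhibition; 0 = negative control wells and 1 = enniatin B 25 µM full block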); settings: S. cerevisiae pump-expressing triplex, Nile Red efflux flow cytometry; at 10 µM; stronger effect = higher value; the pumps come from Candida albicans
# [15] = target: ATP-binding cassette sub-family B member 6 (Homo sapiens) (UniProt Q9NP58); assay: ABCB6 transporter inhibitors, pilot screen, K562-ABCB6 cells, flow cytometry, validation set (AID 588550;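 active = inhibition above the screen-wide mean plus 3 SD, about 51%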;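 note: 0% = DMSO wells and 100% = benzethonium chloride 70 µM positive control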); settings: K562-ABCB6 porphyrin accumulation, 1 h, at 10 µM, stronger effect = higher value
# Chain of ATP-binding cassette sub-family B member 6 (Homo sapiens) (Q9NP58 whole entry, looked up): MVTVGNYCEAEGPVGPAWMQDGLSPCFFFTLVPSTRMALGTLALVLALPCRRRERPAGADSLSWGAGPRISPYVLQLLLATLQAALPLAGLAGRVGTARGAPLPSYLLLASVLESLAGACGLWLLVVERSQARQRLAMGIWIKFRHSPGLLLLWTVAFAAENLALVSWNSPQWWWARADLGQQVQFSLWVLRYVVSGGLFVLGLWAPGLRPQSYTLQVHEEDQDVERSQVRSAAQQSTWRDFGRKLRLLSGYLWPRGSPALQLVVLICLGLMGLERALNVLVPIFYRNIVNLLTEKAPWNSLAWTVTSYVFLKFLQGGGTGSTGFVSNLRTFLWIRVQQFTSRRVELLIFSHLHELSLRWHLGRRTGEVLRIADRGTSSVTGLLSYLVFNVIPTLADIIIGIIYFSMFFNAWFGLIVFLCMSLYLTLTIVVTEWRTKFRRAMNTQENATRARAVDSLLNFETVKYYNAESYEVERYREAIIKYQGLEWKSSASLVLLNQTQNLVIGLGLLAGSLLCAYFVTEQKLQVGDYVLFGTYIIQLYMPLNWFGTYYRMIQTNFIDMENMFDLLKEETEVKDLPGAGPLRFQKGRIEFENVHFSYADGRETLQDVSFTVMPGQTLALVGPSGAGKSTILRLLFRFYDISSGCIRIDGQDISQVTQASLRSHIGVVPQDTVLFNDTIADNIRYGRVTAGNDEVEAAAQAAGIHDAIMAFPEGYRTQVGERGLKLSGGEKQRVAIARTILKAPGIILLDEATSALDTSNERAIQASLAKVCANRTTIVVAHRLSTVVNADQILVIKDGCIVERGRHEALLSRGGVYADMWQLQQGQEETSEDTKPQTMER
# [16] = promoters of myeloid differentiation in arrested cells, primary screen, cell-based, GFP/MAC1 double positive, flow cytometry, validation set (AID 588685;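 active = differentiation response of at least 50%, scaled between solvent and reference control, from cells with both markers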;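 note: compound exposure lasts four days before antibody staining and flow analysis; 0% = DMSO wells and 100% = 5 µM fulvestrant positive control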); settings: ER-HoxA9 marrow cells, stronger effect = higher value, normalized: vehicle 0, fulvestrant 100
Structure (SMILES),percent of DMSO control GFP [1],GFP response vs DMSO [2],percent response of DMSO control [3],GFP response vs DMSO [4],"GFP response, % of DMSO [5]",double positive events [6],vesicle binding response [6],inhibition [7],superoxide response (% of plate) [8],aptamer binding inhibition [9],response [10],inhibition [11],response [12],binding (% of control) [13],efflux inhibition (fraction of control) [14],inhibition [15],differentiation response [16]
Nc1nc(Cl)nc2c1ncn2[C@@H]1O[C@H](CO)[C@@H](O)[C@H]1O,92.4% (inactive),128% (inactive),101% (inactive),80.3% (inactive),102% (inactive),57.5%,109% (inactive),2.58% (inactive),95.9% (inactive),6% (inactive),-6.94% (inactive),1.36% (inactive),10.6% (inactive),104% (inactive),0.3 (inactive),9% (inactive),1.64% (inactive)
CC1(C)C(C=C(Cl)Cl)C1C(=O)N1CCN(Cc2ccccc2)CC1 (stereo not given),103% (inactive),99.3% (inactive),104% (inactive),89.4% (inactive),103% (inactive),66.3%,329% (inactive),-6.68% (inactive),102% (inactive),3% (inactive),-1.88% (inactive),5.16% (inactive),-5.4% (inactive),93.5% (inactive),-0.01 (inactive),13% (inactive),-9.53% (inactive)
Cc1oc2cc(O)cc(O)c2c(=O)c1-c1ccc2c(c1)OCCCO2,95.6% (inactive),103% (inactive),88.2% (inactive),128% (inactive),91.7% (inactive),60.8%,195% (inactive),14.6% (inactive),100% (inactive),3% (inactive),5% (inactive),21% (inactive),0.59% (inactive),101% (inactive),0.01 (inactive),8% (inactive),12% (inactive)
C=CCNC(=O)c1ccc(-c2cccc([N+](=O)[O-])c2)o1,98.8% (inactive),101% (inactive),91.7% (inactive),107% (inactive),95.1% (inactive),52.6%,773% (inactive),6.85% (inactive),101% (inactive),3% (inactive),9.11% (inactive),-25% (inactive),-0.55% (inactive),101% (inactive),-0.34 (inactive),4% (inactive),6.49% (inactive)
CCN(CC)CCOC(=O)C(c1ccccc1)c1ccccc1,102% (inactive),108% (inactive),91.9% (inactive),90.1% (inactive),95.6% (inactive),59.4%,91.8% (inactive),-4.6% (inactive),105% (inactive),3% (inactive),2.02% (inactive),59.1% (active),-3.97% (inactive),99% (inactive),0.3 (inactive),6% (inactive),37.4% (inactive)
CNC(=O)Oc1ccc2c(c1)[C@]1(C)CCN(C)[C@@H]1N2C,104% (inactive),102% (inactive),86% (inactive),112% (inactive),122% (inactive),62.8%,183% (inactive),5.69% (inactive),98.7% (inactive),3% (inactive),-21.5% (inactive),-9.24% (inactive),-0.59% (inactive),104% (inactive),0.12 (inactive),4% (inactive),-4.99% (inactive)
CC1(C)CC(O)(CNCc2ccc3c(c2)OCO3)CCO1 (stereo not given),103% (inactive),102% (inactive),101% (inactive),106% (inactive),105% (inactive),66.2%,192% (inactive),15.9% (inactive),104% (inactive),1% (inactive),-24.4% (inactive),44.7% (inactive),-2.49% (inactive),104% (inactive),-0.04 (inactive),2% (inactive),0.92% (inactive)
COc1ccccc1C(=O)Nc1cc2cc(Br)ccc2oc1=O,101% (inactive),106% (inactive),96% (inactive),99.4% (inactive),101% (inactive),58.5%,30.4% (inactive),-4.61% (inactive),97.2% (inactive),3% (inactive),4.22% (inactive),-7.21% (inactive),-0.54% (inactive),101% (inactive),-0.47 (inactive),12% (inactive),-5.68% (inactive)
O=C(NCc1ccc2c(c1)OCO2)c1ccc2c(c1)OCCO2,101% (inactive),105% (inactive),105% (inactive),92.6% (inactive),101% (inactive),61%,132% (inactive),11% (inactive),104% (inactive),-1% (inactive),0.83% (inactive),-6.32% (inactive),-0.38% (inactive),103% (inactive),-0.21 (inactive),11% (inactive),20.3% (inactive)
CC(C)C1CC(CCNCc2ccc(N(C)C)cc2)(c2ccccc2)CCO1 (stereo not given),95.2% (inactive),105% (inactive),118% (inactive),76.5% (inactive),87.7% (inactive),58.6%,200% (inactive),9.37% (inactive),112% (inactive),-4% (inactive),3.92% (inactive),-7.09% (inactive),0.42% (inactive),111% (inactive),-0.09 (inactive),8% (inactive),-1.64% (inactive)
